ssDAF-12 act: activators of S. stercoralis DAF-12 nuclear receptor; HEK293 ssDAF-12/GRIP1 lit1-tk-luc reporter, luminescence; % of 3 µM dafachronic acid response; 1% of 370,000 active; activation, % at 6.8 µM;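 active = activation above the mean over all tested compounds plus 3 SD, cut at about 0.9% in these data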;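 also: 0% = DMSO-only wells and 100% = 3 µM delta7-dafachronic acid wells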
DAX1 inh-1: DAX1 (NR0B1) inhibition, primary screen. AID 652010. inhibition, % at 6.8 µM. 1.1% of 370,000 active. HEK293T StAR-luciferase reporter, SF-1/DAX-1 repression relief;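 active = inhibition above the mean over all tested compounds plus 3 SD, cut at about 3.6% in these data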;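 also: 0% = DAX-1 cells with DMSO and 100% = cells lacking DAX-1 with DMSO; higher inhibition means more luminescence from relief of DAX-1 repression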
hgDAF12 agonist: hgDAF-12 agonism, primary luciferase screen; 1.8% of 370,000 active; activation, % at 6.8 µM; HEK293 GAL4-hgDAF12 UAS-luciferase reporter, agonist luminescence; normalized to butyrate control;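 active = activation above a cutoff set at the mean of all screened compounds plus 3 SD, cut at about 10% in these data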;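 also: 0% = DMSO wells and 100% = sodium butyrate wells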
DAX1 inh-2: inhibits human nuclear receptor DAX1 | AID 504766 | inhibition, % at 6.75 µM | HEK293 Gal4-DAX1 luciferase reporter, luminescence | 0.99% of 340,000 active;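 active = inhibition above the mean over all tested compounds plus 3 SD, cut at about 4.2% in these data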;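 also: 0% = DAX1-transfected cells with DMSO and 100% = empty-vector control cells with DMSO; inhibition shows as a rise in luminescence from relieved DAX1 repression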
Target sequence (P51843 207-470 limits assumed): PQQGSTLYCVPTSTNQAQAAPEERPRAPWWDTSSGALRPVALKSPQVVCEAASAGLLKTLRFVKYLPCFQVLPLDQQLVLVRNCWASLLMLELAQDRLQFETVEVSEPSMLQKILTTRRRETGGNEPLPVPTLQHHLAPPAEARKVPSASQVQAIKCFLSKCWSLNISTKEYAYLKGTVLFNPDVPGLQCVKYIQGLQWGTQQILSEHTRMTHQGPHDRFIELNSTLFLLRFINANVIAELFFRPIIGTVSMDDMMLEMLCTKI
hcDAF-12 act: activators of H. contortus DAF-12 nuclear receptor; HEK293 hcDAF-12 lit1-tk-luc reporter, luminescence; 0% DMSO, 100% Δ7-dafachronic acid; activation, % at 6.8 µM; 1.4% of 370,000 active; AID 652067;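 active = activation above the mean of all tested compounds plus 3 SD, cut at about 5.5% in these data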;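 also: 100% = response to 3 µM Δ7-dafachronic acid high control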
* marks the source's active call; other numbers are inactive results; . = no result given. Rows were chosen to be rich in hits. Some 4.1% of all compounds tested hit in one or more screens of this group.

SMILES | ssDAF-12 act | DAX1 inh-1 | hgDAF12 agonist | DAX1 inh-2 | hcDAF-12 act
CC(=O)Nc1ccc(-c2csc(NC(=O)CCNC(=O)c3ccco3)n2)cc1 | -1.3 | -1.2 | -0.7 | 0.6 | 0.1
Cc1cc(Cl)ccc1NC(=S)N1CCN(Cc2ccccc2)CC1 | -1.9 | -0.8 | -2.7 | -0.2 | -3.4
O=C(OCC(=O)N1CCc2ccccc21)c1ccccc1F | 0.1 | 1.7 | 1.9 | 0.2 | 3.8
O=C(CSc1ccc(-c2ccccc2)nn1)c1cccs1 | -1.1 | 1.3 | 12.0* | 0.5 | 0.6
CCOc1cccc2sc(N(CCCN(C)C)C(=O)c3ccc(S(=O)(=O)N(CC)Cc4ccccc4)cc3)nc12 | -0.8 | -1.6 | 1.0 | 2.7 | 1.1
Cn1cnnc1Sc1ccc(C(=O)NCCC(c2ccccc2)c2ccccc2)cc1[N+](=O)[O-] | -1.8 | -0.8 | -1.4 | 4.3* | -1.5
Cn1c(N2CCOCC2)c(/C=N/O)c2ccccc21 | -0.5 | 0.5 | 0.8 | 7.5* | 4.8
O=C1/C(=C\c2ccncc2)CCc2ccccc21 | -1.3 | -0.4 | 2.7 | -0.3 | 0.3
COc1cccc(C(=O)NCCC2=CCCCC2)c1 | -0.4 | 2.6 | 11.5* | -1.5 | 3.5
Cc1ccccc1OCc1nnc2n1CC(C)S2 (stereo unspecified) | 0.1 | -0.7 | 2.6 | 4.6* | 0.5
COC(=O)c1ccccc1NC(=O)C1CCCC1 | -0.6 | -0.6 | -2.6 | 1.3 | -1.3
O=c1[nH]n(-c2ccc(F)cc2)c2ncccc12 | -1.0 | 0.2 | -0.2 | 0.0 | -0.6
COc1ccc(CCNC(=O)c2c(N)[nH]c(C(=O)c3ccccc3)c2-c2ccc(N(C)C)cc2)cc1 | -2.1 | . | -0.2 | . | -3.2
Cc1[nH]cnc1/C=N\NC(=O)c1cccc(S(=O)(=O)N(C)C)c1 | -2.0 | 0.6 | 1.5 | . | 1.5
CCCCNS(=O)(=O)CC1NCc2cc(F)ccc21 (stereo unspecified) | -1.5 | 1.1 | -1.9 | . | -0.7
Nc1nccnc1C(=O)N/N=C/c1ccco1 | -0.7 | 0.6 | 5.9 | 6.9* | 1.4
c1cc(-c2cc3cc4c(cc3cn2)OCO4)cs1 | 1.2* | 1.9 | 6.9 | 1.4 | 5.8*
O=C(O)C1(Nc2ccc(Cl)cc2)CCCC1 | -0.6 | 0.2 | 1.6 | 5.3* | -0.4
Cc1ccc(-c2csc(NC(=O)c3ccco3)n2)cc1C | 0.4 | 0.1 | 10.3 | 4.3* | 4.0
CN(N=Nc1ccc([N+](=O)[O-])cc1)c1ccccc1 | 6.2* | 2.0 | 7.0 | 1.3 | 1.9
Cc1ccc(C)c(NC(=O)C2CCCN2S(=O)(=O)c2cccc3cccnc23)c1 (stereo unspecified) | -1.5 | -1.0 | 2.1 | . | -2.9
CN(C)c1cccc(/C=C2\CC3(OC(=O)c4cccc(F)c4)CCCN2C3)c1 (stereo unspecified) | -0.5 | 0.6 | -1.0 | . | 0.2
Cc1noc(C)c1S(=O)(=O)N1CCN(S(=O)(=O)c2ccccc2C#N)CC1 | -0.8 | -0.3 | 0.6 | 7.8* | 2.1
CCSc1nsc(NC(=O)Nc2ccccc2F)n1 | -0.5 | 0.2 | 11.3* | 1.4 | 2.4
O=C(CN1C(=O)NC2(CCCCC2)C1=O)Nc1cccc(S(=O)(=O)N2CCCC2)c1 | -0.1 | 4.6* | -0.3 | 1.1 | -0.7
SMILES | ssDAF-12 act | DAX1 inh-1 | hgDAF12 agonist | DAX1 inh-2 | hcDAF-12 act
Cc1ccc(C2=NN(C(=O)CCC(=O)O)C(c3cccs3)C2)cc1 (stereo unspecified) | -1.0 | -0.2 | 1.5 | -1.1 | -0.2
CC(C)CC(=O)Nc1ccc(-c2cn3ccsc3n2)cc1 | 0.4 | 3.4 | 10.8* | -1.0 | 2.3
Cc1ccccc1N(C)C(=O)C1CCCN1S(=O)(=O)c1cccc2cccnc12 (stereo unspecified) | -0.9 | 1.3 | -0.6 | . | -1.2
CCOC(=O)C1CCN(C(=O)c2ccc(OCC(=O)Nc3ccc(OCC)cc3)c(OC)c2)CC1 | -1.4 | -3.2 | -1.4 | 4.2* | -0.9
O=C1C(=O)N(c2ccc(O)cc2)C(c2ccccc2[N+](=O)[O-])/C1=C(\O)c1ccccc1 (stereo unspecified) | 2.2* | 0.1 | 3.1 | 2.0 | 5.5
Cn1c(-c2cccs2)nc2ccccc21 | -0.2 | 2.2 | 11.4* | 0.3 | 2.4
